About 2,000 (36%) of roughly 5,500 compounds were called active. Another 18% or so got no clear call; they are omitted. No stated cut-off is given here; in the data, active means normalized growth mostly below about 0.91 (no sharp cut-off); inconclusive means no clear call, values can overlap the other calls; inactive means mostly above about 0.92. The list shows a part of the results.
Assay: chemical genetic growth profiling, strain panel (AID 1159580);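 further: tested at 20 µM; growth read once vehicle control cultures reached saturation at 30 °C; 1 = growth at the plate median or of vehicle wells; lower values mean less growth of the strain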
Details: S. cerevisiae deletion strains, growth OD

Measured: normalized growth

CC(=O)NNC(=O)N1Cc2ccccc2Oc2ccc(Cl)cc21
inactive: locus YAL013W, strain DEP1, hits give low values 1.04 | locus YAL040C, strain CLN3, hits give low values 1 | locus YCL061C, strain MRC1 (second series), hits give low values 1.02 | locus YDR150W, strain NUM1, hits give low values 1.02 | locus YDR363W, strain ESC2, hits give low values 1.03 | locus YER002W, strain NOP16, hits give low values 1 | locus YMR307W, strain GAS1, hits give low values 0.997 | locus YNL153C, strain GIM3, hits give low values 1.02 | locus YNL175C, strain NOP13, hits give low values 0.989 | locus YNL197C, strain WHI3, hits give low values 1.01 | locus YNL224C, strain SQS1, hits give low values 0.984 | locus YNL322C, strain KRE1, hits give low values 1.03 | locus YOR083W, strain WHI5 (second series), hits give low values 1.01 | locus YPL055C, strain LGE1, hits give low values 1.04 | locus YPL241C, strain CIN2, hits give low values 1
